Laboratory results: PubChem BioAssay (NCI)
The panel holds about 83,000 compounds, 20% with a hit somewhere; the sample as a whole holds those more often.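 Cells were grown in 96-well plates and exposed to the test compound at a single concentration for 48 hours; results are reported as percent growth, with values below 10 considered active.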 Unmarked numbers belong to inactive results. The source made the active and inactive calls.

Tests used:
Experiment in all cases: NCI-60 one-dose screen, 48 h (100 = growth as untreated, 0 = no growth, -100 = all killed)
Details in all cases: 10 µM unless noted
[1] = tested on: HCT-15 colon
[2] = tested on: HT29 colon
[3] = tested on: SNB-75 CNS
[4] = tested on: SNB-19 CNS
[5] = tested on: U251 CNS
[6] = tested on: SK-MEL-5 melanoma
[7] = tested on: UACC-62 melanoma
[8] = tested on: LOX IMVI melanoma
[9] = tested on: SK-MEL-28 melanoma
[10] = tested on: PC-3 prostate

SMILES | growth [1] | growth [2] | growth [3] | growth [4] | growth [5] | growth [6] | growth [7] | growth [8] | growth [9] | growth [10]
Cc1cc(C)nc(NS(=O)(=O)c2ccc(Nc3nc4nc(SCc5ccccc5)nc(-c5ccc(O)cc5)c4c(=O)[nH]3)cc2)n1 | 109% | 123% | 88.3% | 74.9% | 94.6% | 99.5% | 83.5% | 101% | 86.3% | 
COc1cc(C2CC(C3C(=O)N(C)C(=O)N(C)C3=O)=NN2C=O)cc(OC)c1OC (stereo not given) | 102% | 76.2% | 94.8% | 100% | 96.3% | 113% | 93.9% | 97.7% | 108% | 
CSc1nc2nc3c(c(-c4ccc(C)cc4)c2c(=O)[nH]1)CN(C)C/C3=C\c1ccc(C)cc1 | 116% | 103% | 93% | 97.3% | 91.2% | 77.1% | 93.8% | 90% | 111% | 
OCCN1CCN(CCCN2c3ccccc3Sc3ccc(C(F)(F)F)cc32)CC1 | 18.3% | -43% (active) | 46.3% | 62.7% |  | -93.3% (active) | -55.5% (active) | -41.6% (active) | -86.6% (active) | 20.4%
COc1ccc2[nH]c(=O)c(CNc3ccc(Nc4nccc(-c5ccc(Cl)cc5)n4)cc3)cc2c1 | 74.3% | 76% | 106% | 95.4% |  | 95.6% | 96.7% | 97.1% | 112% | 71.4%
Fc1ccccc1C1c2ccccc2-c2nccn21 (stereo not given) | 99.2% | 100% | 98.2% | 100% |  | 97% | 89% | 98.1% | 109% | 87.3%
N#Cc1ncc(-c2ccc(C(F)(F)F)cc2)c(NC2CCCCCC2)n1 | 57.1% | 19.1% | 49.7% | 35.2% |  | -6.45% (active) | 13.2% | 32.5% | 36.5% | 4.57% (active)
COc1cc(/C=C/C(=O)c2c(C)n([O-])c3ccc(Cl)cc3[n+]2=O)cc(OC)c1OC | 59% | 102% | 75.8% | 83.1% | 80.1% | 47% | 82.9% | 68.9% | 84% | 
Cc1ccc(C2=Nc3c(ccc4c(C)c(C)c(=O)oc34)OC2)cc1 | 94.4% | 102% | 95.7% | 101% |  | 101% | 107% | 94.5% | 110% | 88.9%
N=C1c2nc3n(c2C(=O)c2nc4n(c21)CCCCC4)CCCCC3 | 109% | 106% | 105% | 113% |  | 88.7% | 110% | 92% | 118% | 113%
CS(=O)(=O)N1CCN(Cc2cc3nc(-c4cccc5[nH]ncc45)nc(N4CCOCC4)c3s2)CC1 (tested in a mixture with another compound) | 14.2% | 9.57% (active) | -3.36% (active) | 28% | 30.5% | -0.161% (active) | -13.5% (active) | 18.8% | 10.6% | 
COc1ccc(OC)c2c1CCC1(C2)NC(=O)NC1=O (stereo not given) | 93.6% | 104% | 86.2% | 98.8% |  | 101% | 103% | 100% | 106% | 94.8%
O=C1/C(=C/c2cccc(Cl)c2)CCc2ccccc21 | 93.7% | 91.2% | 72.5% | 87.1% |  | 101% | 97.7% | 90.9% | 106% | 89.7%
COc1ccc2c(c1)sc1nc(-c3ccc(Br)cc3)cn12 | 110% | 108% | 112% | 115% | 99.5% | 76.4% | 86.2% | 99.1% | 112% | 
C[N+]1(C)C2CC[C@@H]1CC(OC(=O)C(O)c1ccccc1)C2 (stereo not given in full) | 105% | 103% | 99% | 110% |  | 102% | 102% | 102% | 113% | 99.5%
CCCCCN1C(=O)CCC1=O | 106% | 102% | 98.6% | 101% |  | 102% | 99.3% | 102% | 110% | 95.1%
COc1cc(-c2nc3nc4sc(C)c(C)c4c(=O)n3[nH]2)cc(OC)c1OC | 73.5% | 82.3% | 80.1% | 92.9% |  | 55.3% | 61.5% | 81.7% | 87.6% | 85.1%
O=[N+]([O-])c1ccc2[nH]cc(-c3c4ccccc4cc4[nH]c5ccc([N+](=O)[O-])cc5c34)c2c1 | 19.9% | 13.4% | 16.6% | 47.6% |  | 23.2% | 28.6% | 21.3% | 28.1% | 17.2%
O=CNc1ccc2c(c1)Cc1cc([N+](=O)[O-])ccc1-2 | 27% | 37.5% | 15.6% | 36.2% | 16.4% | 18.8% | 29.6% | 40.8% | 57% | 
CC1CN(/N=C/c2ccc([N+](=O)[O-])o2)C(=N)O1 (stereo not given) | 97.8% | 108% | 105% | 99.7% | 101% | 93.4% |  | 95.4% | 115% | 
COc1cnc2c(c1)C(=O)c1c-2n(CCCN2CCOCC2)c(=O)c2cc(F)ccc12 | 8.29% (active) | -27.5% (active) | -19.1% (active) | 14.5% |  | -95.1% (active) | -52% (active) | -50.3% (active) | 18.6% | 12.1%
OCCCc1n(Cc2ccc3ccccc3c2)c2ccccc2[n+]1Cc1ccc2ccccc2c1 | 86.4% | 6.48% (active) | 19.8% | 3.3% (active) | 13.6% | -97.8% (active) | -48.2% (active) | -41.9% (active) | -28% (active) | 
CCC(=O)Nc1cc2c(cc1Cl)-c1ccccc1C2 | 94.9% | 114% | 83.1% | 101% | 96.4% |  |  | 88.2% | 122% | 
CCOC(=O)OCC(=O)[C@@]1(O)CC[C@H]2[C@@H]3CCC4=CC(=O)CC[C@]4(C)[C@H]3[C@@H](O)C[C@@]21C | 105% | 103% | 119% | 96.4% | 103% | 98.2% | 87.6% | 89.8% | 110% | 
NC(=N\N=C/Cc1ccccc1)/C(N)=N\N=C\Cc1ccccc1 | 94.9% | 120% | 98.5% | 96.6% | 106% | 107% | 96.1% | 96.8% | 120% | 
CCCCNCCCN(CCCC)CCCNCCCC | 93.2% | 105% | 110% | 98.2% |  | 97.3% | 96.5% | 104% | 99.6% | 90.4%
Cc1cc(C)c2c(N)c3cccc(C)c3nc2n1 | 10.4% | 0.696% (active) | 10.4% | 18.6% |  | -38.7% (active) | -45.8% (active) | 1.49% (active) | -9.8% (active) | -4.42% (active)
